Bioassay records from PubChem.
Compounds with a hit are over-represented: about 4% of the library has one in this group of screens.
697 NFkB inh = lowers PMA/ionomycin-induced NF-kB signal in 697 B cells; AID 435022; inhibition, % at 4 µM; actives 0.33% (n = 330,000); 697 B-cell NF-kB luciferase reporter, 16 h; in the data active = inhibition above about 35%
Mdm2 MdmX PPI = inhibitors of human Mdm2/MdmX interaction; actives 3% (n = 330,000); O15151+Q00987; AID 485346; SaOS-2 split-luciferase Mdm2/MdmX complementation, luminescence; inhibition, % at 8 µM;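 active = inhibition of at least 50% at 8 µM in the primary screen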
Target sequence (O15151 whole entry, looked up): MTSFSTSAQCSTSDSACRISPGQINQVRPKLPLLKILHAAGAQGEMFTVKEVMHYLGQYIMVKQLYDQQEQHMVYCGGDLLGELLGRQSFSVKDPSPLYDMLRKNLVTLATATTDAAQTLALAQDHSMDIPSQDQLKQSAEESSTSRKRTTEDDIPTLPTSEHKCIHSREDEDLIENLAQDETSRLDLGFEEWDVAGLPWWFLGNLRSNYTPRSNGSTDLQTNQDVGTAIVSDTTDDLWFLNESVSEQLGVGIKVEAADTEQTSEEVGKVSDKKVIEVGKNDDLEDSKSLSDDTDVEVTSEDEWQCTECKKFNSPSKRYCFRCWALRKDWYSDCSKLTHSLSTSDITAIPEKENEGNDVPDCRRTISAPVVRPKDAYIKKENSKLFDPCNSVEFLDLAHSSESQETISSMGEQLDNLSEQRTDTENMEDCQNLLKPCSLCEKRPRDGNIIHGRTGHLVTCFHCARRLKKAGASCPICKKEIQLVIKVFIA
Target sequence (Q00987 whole entry, looked up): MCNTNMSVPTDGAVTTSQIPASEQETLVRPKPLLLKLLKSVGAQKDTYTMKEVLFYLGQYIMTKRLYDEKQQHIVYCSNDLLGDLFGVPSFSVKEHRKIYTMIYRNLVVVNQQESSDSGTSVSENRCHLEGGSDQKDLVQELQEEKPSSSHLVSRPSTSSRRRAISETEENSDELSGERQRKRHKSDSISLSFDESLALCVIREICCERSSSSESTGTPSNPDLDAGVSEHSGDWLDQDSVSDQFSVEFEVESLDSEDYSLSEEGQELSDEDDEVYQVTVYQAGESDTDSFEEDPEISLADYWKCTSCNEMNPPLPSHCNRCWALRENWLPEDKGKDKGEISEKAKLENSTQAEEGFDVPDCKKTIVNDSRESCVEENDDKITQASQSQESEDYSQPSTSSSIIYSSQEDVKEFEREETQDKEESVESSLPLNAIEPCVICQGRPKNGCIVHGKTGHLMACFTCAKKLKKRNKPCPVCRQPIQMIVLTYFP
Beta apoptosis = beta cell apoptosis inhibition | INS-1E cytokine-induced death, ATP luminescence, 48 h; percent of positive-control rescue, neutral wells zero | protection from apoptosis, % (no concentration beside the values) | actives 0.8% (n = 300,000) | AID 435005;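 active = Every replicate reaches about 75%, or at least half do and their mean reaches it too, limit read from the data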;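 also: 0% = cytokine-treated negative control wells and 100% = positive control rescue; higher means more ATP so stronger rescue from cytokine killing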
Gli-Sufu antag = blocks Gli-Sufu signaling in a luciferase reporter; inhibition, % at 5 µM; AID 588413; actives 0.74% (n = 340,000); Sufu-KO-LIGHT fibroblasts, Gli luciferase reporter luminescence;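 active = inhibition above about 55%, limit read from the data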;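 also: 0% = DMSO-treated cells and 100% = wells with medium but no cells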
Jurkat NFkB inh = lowers PMA/ionomycin-induced NF-kB signal in Jurkat cells; PMA/ionomycin-induced NF-kB luciferase reporter, luminescence; inhibition, % at 4 µM; actives 0.53% (n = 330,000); AID 435003; in the data active = inhibition above about 50%
Mdm2 MdmX conf = confirmation of human Mdm2/MdmX interaction inhibitors | Mdm2-MdmX binding, luminescent assay | inhibition, % at 8 µM | actives 55% (n = 10,000) | shares compounds with Mdm2 MdmX PPI; in the data active = inhibition above about 40%
Full FLuc ctr = full-length luciferase inhibition in Mdm2/MdmX counter-screen. shares compounds with Mdm2 MdmX PPI. SaOS-2 full-length luciferase counterscreen, luminescence. inhibition, % at 8 µM. actives 77% (n = 6,200). AID 504607;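 active = mean inhibition at 8 µM reaching about 37%, which flags the compound as non-specific, limit read from the data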;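 also: p53-null SaOS-2 cells with luciferase driven by a doxycycline-inducible promoter; compound on cells about two nights before reading with doxycycline added after day one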
The depositor's hits bear a star; x = no result given; ! = a repeat was not active.

SMILES | 697 NFkB inh | Mdm2 MdmX PPI | Beta apoptosis | Gli-Sufu antag | Jurkat NFkB inh | Mdm2 MdmX conf | Full FLuc ctr
CC(C)N(CC(O)COc1ccc(CC(N)=O)cc1)CC(O)COc1ccc(CC(N)=O)cc1 (centres undefined) | 5 | -37 | 0 | x | 3 | x | x
Oc1cc(Nc2ccccc2)cc2cccnc12 | 0 | 67* | 36 | 9 | 4 | 31 | x
Cc1nc(-c2ccccc2)cc(N2CCCC2)n1 | -1 | 23 | -14 | -6 | 8 | x | x
CC1=NOC(=O)/C1=C/c1ccc(-c2ccc(Cl)cc2)o1 | 21 | 100* | 73 | x | 15 | 48* | 17
COc1ccc(C2=Nn3c(nnc3-c3ccco3)SC2)cc1OC | 10 | 55* | 9 | 13 | -2 | 16 | x
Cc1ccccc1CN1CCN(C(=O)c2cc(-c3ccncc3)nc3ccccc23)CC1 | -6 | 28 | -1 | 22 | 4 | x | x
O=C1N(c2ccccc2C(F)(F)F)OC1(Cc1ccccc1)c1ccccc1 (centres undefined) | 26 | 92* | -10 | -3 | -4 | 67* | 52*
Cc1ccc(NC(=O)c2cccc3c2C(=O)N(C2CCCCC2)C3)c(Cl)c1 | 9 | 33 | -7 | 0 | -2 | x | x
Cc1ccc(S(=O)(=O)Nc2cc3c(cc2C#N)OCO3)cc1C(N)=O | 22 | 12 | -12 | -15 | 0 | x | x
C=CCN1C(=O)[C@@H]2Cc3c([nH]c4ccccc34)C(c3cc(OC)c(OC)c(OC)c3)N2C1=S (some centres undefined) | 2 | 51* | 7 | 48 | 3 | 22 | x
O=C(OCc1ccccc1)c1cnc(Cl)c(Cl)c1 | 22 | 14 | 0 | -3 | -15 | x | x
C[C@H](CO)N1C[C@H](C)[C@@H](CN(C)C(=O)Nc2ccc3c(c2)OCO3)Oc2ccc(NC(=O)CCC(F)(F)F)cc2C1=O | 5 | 14 | -2 | -4 | -1 | x | x
COc1cc(NC(=O)CSc2ccc(-c3ccccn3)nn2)cc(OC)c1 | -8 | 65* | 30 | 21 | 7 | 59* | 57*
O=C(Cc1ccccc1)NC(NC(=S)Nc1cc(Cl)ccc1Cl)C(Cl)(Cl)Cl (centres undefined) | 14 | 8 | 4 | 0 | 1 | x | x
CCCCn1c(=NC(C)=O)c(C#N)cc2c(=O)n3cccc(C)c3nc21 | 11 | 14 | 6 | 4 | 9 | x | x
COc1ccccc1CNC(=O)CCS(=O)(=O)Cc1ccc(C)cc1 | 0 | 2 | 1 | -9 | 1 | x | x
Cc1cc(NC(=O)C2CCCN2C(=O)Nc2c(C)cccc2C)ccc1-n1cnnn1 (centres undefined) | 6 | -4 | -1 | 16 | 17 | x | x
COc1cccc2c1OCC(C(=O)O)C2 (centres undefined) | 12 | 20 | x | -11 | 14 | x | x
C=C1/C=C(\C)C(C)(O)CC(O)CC(=O)C(O)C(O)C(C)CC(C)OC(=O)/C(C)=C/CC/C=C/C(OC)C(O)CC(C)C1 (centres undefined) | 1 | 37 | -10 | -3 | 8 | x | x
O=C(Nc1nnc(CC2=CCCCC2)s1)c1cccs1 | -71 | -22 | 3 | -22 | -35 | x | x
CC[C@]12c3[nH]c4ccc(Cl)cc4c3CCN1C(=O)[C@@H](CC(=O)NCC13CC4CC(CC(C4)C1)C3)C[C@@H]2C(=O)N1CCN(C(=O)c2ccco2)CC1 | 1 | 87* | x | 7 | x | 41* | 38*
CCCCCc1cc(=O)oc2c(C(CCN(CC)CC)c3cc(OC)c(OC)c(OC)c3)c(OC)cc(OC)c12 (centres undefined) | 7 | 100* | 31 | 2 | 25 | 39 | 32
COc1ccccc1C(C[N+](=O)[O-])c1c(N)n(C)c(=O)n(C)c1=O (centres undefined) | -10 | 55* | 39 | x | 3 | 57* | 49*
Cc1noc(C)c1CSCC(=O)Nc1nnc(CC(C)C)s1 | -2 | 14 | 4 | 0 | -17 | x | x
CC(=O)N1CCN(C(=O)c2cccc(S(=O)(=O)NCc3ccccc3)c2)CC1 | 3 | 2 | -1 | -13 | 11 | x | x
SMILES | 697 NFkB inh | Mdm2 MdmX PPI | Beta apoptosis | Gli-Sufu antag | Jurkat NFkB inh | Mdm2 MdmX conf | Full FLuc ctr
COc1ccc(C(=O)c2cnc3ccccc3c2-c2ccccc2)cc1 | 4 | 57* | -21 | 3 | 11 | 23 | x
C=CCn1c(C)cc(C(=O)CSc2nc3ccccc3c(=O)[nH]2)c1C | -91 | -73 | 16 | -44 | -39 | x | x
Cc1ccc(S(=O)(=O)Nc2cc(-c3nn(C)c(=O)c4ccccc34)ccc2N2CCOCC2)cc1 | 25 | 86* | 7 | 12 | 26 | 77* | 30
CC(=O)C12CCCCC1CC1[C@@H]3CC(C)C4=CC(=O)CC[C@]4(C)C3CC[C@@]12C (some centres undefined) | 0 | 56* | x | 33 | 17 | 6 | x
CN1CCN(c2ccc([N+](=O)[O-])cc2C(=O)c2ccc(Cl)cc2)CC1 | -38 | 50* | 18 | 6 | 46 | 61* | 57*
CN(C)c1ccnc2c[cH-]cc12.[Fe].c1ccc(-[c-]2[c-](-c3ccccc3)[c-](-c3ccccc3)[c-](-c3ccccc3)[c-]2-c2ccccc2)cc1 (centres undefined) | 8 | 98* | 35 | 0 | 17 | 78* | 37*!
CCNC(=S)N1CCN(c2ccccn2)CC1 | 12 | 6 | -11 | 9 | 14 | x | x
CC/C(=C\C1CCCCC1)C(NP(=O)(c1ccccc1)c1ccccc1)c1ccccc1 (centres undefined) | 7 | 55* | 6 | 5 | 23 | 15 | x
C/C(=N\NC(=O)c1nnn(-c2nonc2N)c1CN(C)c1ccccc1)c1ccccc1O | -27 | 69* | 90* | 4 | 22 | 76* | 30
COc1ccc(/C=C/C2=Nc3ccccc3NC(C)(C)C2)cc1OC | -94 | -5 | -9 | -17 | -56 | x | x
Cc1cc(=O)[nH]c2c(C)c(N)ccc12 | 2 | -21 | -3 | 2 | 10 | x | x
CCC(C)NCC(=O)Nc1ccc(-c2nc3cc(NC(=O)CNC(C)CC)ccc3o2)cc1 (centres undefined) | -28 | 100* | -1 | 1 | -18 | 42* | 36
CCOc1nc(N=C(N)N)nc2c(C)cccc12 | -13 | 56* | 48 | 6 | -12 | 30 | x
CC(Oc1cc2oc(=O)c3c(c2cc1Cl)CCC3)C(=O)NCc1ccccn1 (centres undefined) | 11 | -2 | -10 | -4 | 10 | x | x
COc1ccccc1CN1CC(C(=O)NCc2cnn(C)c2)CCC1=O (centres undefined) | 5 | 21 | -3 | -4 | 8 | x | x
CCOC(=O)c1sc(NC(=O)Nc2cccc(Cl)c2)cc1C | -131 | 78* | 101* | -5 | -130 | 71* | 34
Cc1ccc(C2CC(c3cccs3)=NN2C(=O)CCl)cc1 (centres undefined) | -61 | 100* | -10 | -7 | 47 | 96* | 53*
